The text below walks through data of ChEMBL document CHEMBL4513146, “CO-ADD screening of Karazin Kharkiv National University (Ukraine) compounds”.

One test relates to Klebsiella pneumoniae. Particulars: Concentration 32 ug.mL-1;; ASSAY_TEST Inhibition of Bacterial Growth; detection method Absorption (OD600); MEDIA CAMHB; plate type 384well; NBS; CORNING #3640; time 18 hr.
The next test relates to Candida albicans. The settings on record: Concentration 32 ug.mL-1; ASSAY_TEST Inhibition of Fungal Growth; detection method Absorption (OD530).
In the next test the test system is Cryptococcus neoformans. The settings on record: Concentration 32 ug.mL-1; ASSAY_TEST Inhibition of Fungal Growth; detection method Resazurin; Absorption (OD600-OD570); plate type 384well; NBS; CORNING #3640. A general note: Resazurin is reduced to fluorescent resorufin, in cell work by metabolically active cells.

Potency and affinity values are given separately.

What is called Inhibition is the relative decrease from the control value, in per cent. `Cc1ccc(C)c(NC(=O)Cn2nc3ccc(-c4ccccc4)nn3c2=O)c1`: the Inhibition in the test with Klebsiella pneumoniae was 5.6%; in the test with Candida albicans it was 1.64%; in the test on Cryptococcus neoformans, -11.25%.
Regarding `COC(=O)c1ccccc1NC(=O)Cn1nc2c3sc(N4CCCC4)nc3ncn2c1=O`, the figures for the Inhibition in the test on Klebsiella pneumoniae, with Candida albicans and with Cryptococcus neoformans were 7.53%, 3.62% and -7.62%, respectively.
For `COC(=O)c1ccc(CN(c2cccc(C)c2)S(=O)(=O)c2cccn3c(C)nnc23)o1`, in that order: 9.19%, 2.2% and -7.03%.
For `COc1ccc(OC)c(NC(=O)Cn2nc3c4c5c(sc4ncn3c2=O)CCCC5)c1`, the results for the Inhibition in the test with Klebsiella pneumoniae, in the test with Candida albicans and in the test on Cryptococcus neoformans were 8.89%, 0.7% and -30.54%, respectively.
`COc1cccc(-n2ccn3c(=O)n(Cc4ccc([N+](=O)[O-])cc4)nc3c2=O)c1`: the Inhibition is recorded as 8.52% in the test on Klebsiella pneumoniae, 4.1% with Candida albicans and -8.87% in the test with Cryptococcus neoformans.
For the compound `Cc1ccc(NC(=O)Cn2nc3ccc(-c4ccccc4)nn3c2=O)cc1`, the Inhibition in the test with Klebsiella pneumoniae was 0.91%; with Candida albicans, 16.23%; in the test with Cryptococcus neoformans, -12.72%.
Take `CCc1ccccc1NC(=O)Cn1nc2n(C)c(=O)c3c(c(-c4ccccc4)cn3C)n2c1=O`: the Inhibition with Klebsiella pneumoniae is on record as 1.01%; in the test with Candida albicans it was 6.61%; in the test with Cryptococcus neoformans, -4.79%.
Regarding `Cc1ccc(-c2cc3c4nnc(SCC(=O)Nc5cccc(Cl)c5C)n4ccn3n2)cc1`, the Inhibition in the test with Klebsiella pneumoniae is -0.41%; in the test on Candida albicans, 0.76%; in the test with Cryptococcus neoformans, -8.53%.
As for `Cc1ccc(NC(=O)Cn2nc3ccc(C(=O)NCc4ccccc4)cn3c2=O)c(Br)c1`, the results for the Inhibition in the test on Klebsiella pneumoniae, in the test with Candida albicans and in the test with Cryptococcus neoformans were -0.66%, 7.92% and -19.22%, respectively.
In the same order, the values of `CC(C)CCNC(=O)Cn1nc2n(Cc3cccs3)c(=O)c3sccc3n2c1=O` are 6.63%, -0.58% and -17.23%.
Turning to `Cc1cccc(Cn2nc3c(=O)n(-c4cccc(Cl)c4C)ccn3c2=O)c1`, the Inhibition in the test on Klebsiella pneumoniae was -2.16%; with Candida albicans, 8.37%; with Cryptococcus neoformans, -8.02%.
On to `Cc1ccc(Sc2ccc3nn(CC(=O)Nc4cccc(Cl)c4)c(=O)n3n2)cc1`, for which the figures for the Inhibition in the test with Klebsiella pneumoniae, with Candida albicans and in the test with Cryptococcus neoformans were -1.6%, 23.7% and -8.64%, respectively.
Regarding `O=c1n(Cc2nc(-c3ccc(F)cc3)no2)nc2ccc(-c3ccccc3)nn12`, the results for the Inhibition with Klebsiella pneumoniae, in the test on Candida albicans and in the test with Cryptococcus neoformans were 18.38%, -1.53% and -18.94%, respectively.
On to `CC(C)c1nnc2c(SCC(=O)Nc3ccc(F)cc3F)nc3ccccc3n12`, for which the values for the Inhibition in the test with Klebsiella pneumoniae, in the test with Candida albicans and with Cryptococcus neoformans were 13.12%, -0.24% and -26.87%, respectively.
As to `Cc1ccc(NC(=O)Cn2nc3c4cc(-c5ccc(C)c(C)c5)nn4ccn3c2=O)cc1C`, the Inhibition was 4.54% with Klebsiella pneumoniae, 4.1% in the test on Candida albicans and -9.03% with Cryptococcus neoformans.
For `O=C(CSc1nnc2c3cc(-c4ccc(F)cc4)nn3ccn12)NCc1ccccc1Cl`, the Inhibition was 4.63% in the test with Klebsiella pneumoniae, 14.03% with Candida albicans and -17.41% in the test on Cryptococcus neoformans.
For `CCOc1ccccc1NC(=O)Cn1nc2c(Sc3cccc(C)c3)nccn2c1=O`, in that order: 9.01%, 0.35% and -13.32%.
On to `Cc1cc(C)cc(NC(=O)Cn2nc3n(C)c(=O)c4c(c(-c5ccccc5)cn4C)n3c2=O)c1`, for which the figures for the Inhibition in the test with Klebsiella pneumoniae, with Candida albicans and in the test with Cryptococcus neoformans were 6.43%, 0.06% and -5.54%, respectively.
For `COc1ccc(-c2cc3c4nn(CC(=O)Nc5ccc(OC)c(OC)c5)c(=O)n4ccn3n2)cc1`, in that order: 11.9%, -0.77% and -19.32%.
For `Cc1cccc(C)c1NC(=O)Cn1nc2c(Sc3cccc(F)c3)nccn2c1=O`, in that order: 4.53%, -1.35% and -4.17%.
For `COc1cccc(Oc2nccn3c(=O)n(CC(=O)Nc4cc(C)c(Cl)cc4OC)nc23)c1`, the figures for the Inhibition in the test on Klebsiella pneumoniae, in the test with Candida albicans and in the test with Cryptococcus neoformans were -0.9%, 1.25% and -7.05%, respectively.
In the same order, the values of `Cc1cc2nn(CC(=O)Nc3cc(F)ccc3C)c(=O)n2c(Nc2ccc(F)c(C)c2)n1` are 15.58%, 4.23% and -9.62%.
For `CC(C)(C)NC(=O)Cn1nc2n(Cc3cccs3)c(=O)c3sccc3n2c1=O`, the Inhibition is given as 3.31% in the test on Klebsiella pneumoniae, -0.71% with Candida albicans and -8.9% in the test with Cryptococcus neoformans.
On to `COc1ccc(NC(=O)Cn2nc3c(Sc4ccccc4)nccn3c2=O)cc1OC`, for which the Inhibition is given as 6.09% in the test on Klebsiella pneumoniae, 1.58% in the test with Candida albicans and -22.41% with Cryptococcus neoformans.
As for `Cc1cc(C)c(NC(=O)Cn2nc3c(N4CCCC(C)C4)nccn3c2=O)c(C)c1` (configuration not stated), the Inhibition with Klebsiella pneumoniae is recorded as -3.43%; with Candida albicans, -1.23%; in the test on Cryptococcus neoformans, -2.74%.
Regarding `Cc1ccc(-n2ccn3c(=O)n(Cc4ccc(Cl)cc4)nc3c2=O)cc1C`, the Inhibition in the test on Klebsiella pneumoniae was 1.49%; in the test with Candida albicans, 0.66%; in the test on Cryptococcus neoformans, -5.42%.
On to `COc1ccc(N(Cc2cccc(Cl)c2)S(=O)(=O)c2ccc3nncn3c2)cc1`, for which the Inhibition was 12.52% in the test with Klebsiella pneumoniae, 3.54% in the test on Candida albicans and -3.69% in the test with Cryptococcus neoformans.
Consider `CC(C)c1nnc2c(=O)n(CC(=O)Nc3ccc(Cl)c(Cl)c3)c3ccccc3n12`, for which the values for the Inhibition in the test with Klebsiella pneumoniae, in the test on Candida albicans and with Cryptococcus neoformans were 5.02%, 3.27% and -9.31%, respectively.
`Cc1ccc(-c2cc3c4nn(CC(=O)N5CCN(c6ccc(F)cc6)CC5)c(=O)n4ccn3n2)cc1C`: the Inhibition is recorded as 7.51% in the test with Klebsiella pneumoniae, 1.65% with Candida albicans and -26.79% in the test with Cryptococcus neoformans.
Turning to `CCc1ccc(NC(=O)Cn2c(=O)c3nnc(C(C)C)n3c3ccccc32)cc1`, the results for the Inhibition with Klebsiella pneumoniae, in the test on Candida albicans and in the test on Cryptococcus neoformans were 8.25%, 26.99% and -22.84%, respectively.
With `Cc1nnc2ccc(S(=O)(=O)N(Cc3ccccc3)c3ccc(Cl)cc3)cn12`, the values for the Inhibition in the test on Klebsiella pneumoniae, in the test on Candida albicans and in the test with Cryptococcus neoformans were 0.23%, -0.42% and -6.05%, respectively.
In the same order, the values of `CC(C)(C)OC(=O)CN(c1ccc2c(c1)OCCO2)S(=O)(=O)c1ccc2nncn2c1` are 11.52%, 1.39% and -8.21%.
For `CC(C)CCn1c(=O)c2sccc2n2c(=O)n(CC(=O)N3CCC(Cc4ccccc4)CC3)nc12`, in that order: -9.97%, 0.93% and -41.06%.
Consider `COc1ccc(CNC(=O)CSc2nnc3c4cc(-c5ccc(OC)cc5)nn4ccn23)cc1`, for which the Inhibition with Klebsiella pneumoniae was -0.91%; with Candida albicans it was 1.93%; with Cryptococcus neoformans it was -6.67%.
In the same order, the values of `COc1ccc(N(Cc2cccc(OC)c2)S(=O)(=O)c2ccc3nnc(C)n3c2)cc1` are 9.44%, 0.91% and -1.64%.
For the compound `CC(C)(C)Sc1ccc2nn(CC(=O)Nc3ccc(Cl)cc3)c(=O)n2n1`, the Inhibition is 16.93% with Klebsiella pneumoniae, 5.49% with Candida albicans and -24.82% with Cryptococcus neoformans.
As for `O=C(Cn1nc2c(Sc3ccccc3)nccn2c1=O)Nc1cccc(Cl)c1F`, the Inhibition in the test on Klebsiella pneumoniae is listed as 13.46%; in the test with Candida albicans it was 0.76%; in the test on Cryptococcus neoformans it was -9.38%.
Take `Cc1ccc(NC(=O)Cn2nc3c(Oc4ccccc4)nccn3c2=O)c(Br)c1`: the Inhibition is on record as -5.15% in the test on Klebsiella pneumoniae, 0.27% in the test on Candida albicans and -6.15% in the test with Cryptococcus neoformans.
As for `CCOc1ccc(NC(=O)Cn2nc3c4c5c(sc4ncn3c2=O)CCCC5)cc1`, the Inhibition with Klebsiella pneumoniae is given as 5.11%; in the test on Candida albicans, 2.52%; with Cryptococcus neoformans, -9.01%.
On to `CC(C)Cn1c(=O)c2ccc(C(=O)NC3CCCC3)cc2n2c(=O)n(CC(=O)NC3CCCCC3)nc12`, for which the values for the Inhibition with Klebsiella pneumoniae, in the test on Candida albicans and in the test on Cryptococcus neoformans were 4.14%, -1.41% and -14.36%, respectively.
`CC(C)CCn1c(=O)c2ccc(C(=O)NC3CCCC3)cc2n2c(=S)[nH]nc12`: the Inhibition is listed as -1.87% with Klebsiella pneumoniae, 0.86% in the test on Candida albicans and -11.12% with Cryptococcus neoformans.
As to `Cc1ccc(NC(=O)CSc2nc3ccccc3n3c(C)nnc23)c(Br)c1`, the Inhibition with Klebsiella pneumoniae is listed as 14.29%; in the test on Candida albicans, 22.27%; in the test with Cryptococcus neoformans, -9.59%.
On to `CCOc1ccccc1NC(=O)Cn1nc2c(Sc3ccccc3)nccn2c1=O`, for which the Inhibition is reported as 3.54% with Klebsiella pneumoniae, -0.33% in the test with Candida albicans and -18.53% in the test on Cryptococcus neoformans.
Take `CC(C)c1nnc2c(SCC(=O)Nc3ccccc3F)nc3ccccc3n12`: the Inhibition is listed as 10.81% with Klebsiella pneumoniae, 2.9% in the test on Candida albicans and -27.54% in the test with Cryptococcus neoformans.
